Screening results from PubChem.
HCV inhibitor – inhibitors of hepatitis C virus infection | Huh7.5.1 HCVcc-Cre infection, luciferase reporter, 44 h | Potency, µM (titrated, usually from 41.8 µM), without a hit: at the top dose activity change, negative = inhibition, most hits filed as inhibitors | 3.4% of 340,000 active | AID 651820; active means well fitted inhibition curve with a large enough effect; inconclusive means small, poorly fitted or top-dose-only effect, or another doubt; inactive means no such curve, though single readings can be large or run the other way; further: potency means the concentration at half of the fitted maximal effect
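A cell-based infection assay in which seeded cells (1,000 per well) receive test compound after 4 h, are inoculated with HCVcc-Cre at approximately 0.5 moi, and are incubated 44 h before luminescence detection.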
FMDV antiviral – antivirals against foot and mouth disease virus; FMDV antiviral cell-based qHTS; Potency, µM (titrated, usually from 57.9 µM), without a hit: top-dose activity change, negative = inhibition, actives largely listed as inhibitors; AID 1159524; 1.2% of 410,000 active; calls by dose curve; tested in HEK293T cells; further: read-out not given here; potency means the concentration at half of the fitted maximal effect; nearly all actives have a fitted effect of over 45% in size
HCMV antiviral – human cytomegalovirus inhibition. HFF cells, HCMV-luciferase reporter, 72 h; active compounds read low. activity change, negative = inhibition, % at 57.5 µM. 4.5% of 410,000 active; in the data active means activity change below about -60%; inconclusive means no clear call, values can overlap the other calls; inactive means above about -39%
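Human foreskin fibroblasts infected with luciferase-reporter HCMV at MOI 1 PFU/cell, compounds at two doses. Luciferase measured 72 h post infection; normalized to buffer-only basal and Salinomycin (10uM) controls.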
Vaccinia Venus – inhibitors of vaccinia virus (Venus reporter); Vaccinia virus Venus reporter expression, fluorescence; Potency, µM (doses to about 36.5 µM), for inactives: at the highest dose activity change, negative = inhibition, actives largely listed as inhibitors; AID 720580; 0.46% of 330,000 active; calls by dose curve; tested in A549 cells; further: potency means the concentration at half of the fitted maximal effect; nearly all actives have a fitted effect of over 30% in size
Vaccinia mCherry – inhibitors of vaccinia virus infection (mCherry reporter signal) | Vaccinia virus mCherry reporter infection, fluorescence | Potency, µM (series often up to 36.5 µM), without a hit: at the highest dose activity change, negative = inhibition, actives largely listed as inhibitors | 0.63% of 310,000 active | AID 720579; calls by dose curve; tested in A549 cells; further: potency means the concentration at half of the fitted maximal effect; nearly all actives have a fitted effect of over 35% in size
Numbers without * were called inactive; i = inactive; ? = inconclusive; · = not tested or not shown; + = active, no number; [ ] = another dose, or the depositor's remark. In the library only some 7.3% were active in any assay of this set; here they are far more common. On the % scale 0 is the no-effect control and ±100 the full control effect.

SMILES	HCV inhibitor	FMDV antiviral	HCMV antiviral	Vaccinia Venus	Vaccinia mCherry
O=C(Nc1ccccc1)C1=C[C@H](C2CCCCC2)C[C@H](OCCCCO)O1	3.3%	42.3%	-75.9*	-24.8%	-22.6%
CCN(CC)c1ccc(NC(=O)c2cnc3ccccn3c2=O)c(C)c1	-18.8%	-3.8%	-72.9*	-16.5%	-16.2%
Cc1ccccc1-c1ccc2c(c1)O[C@@H](CN(C)C(=O)Nc1ccc(C(F)(F)F)cc1)[C@H](C)CN([C@@H](C)CO)S2(=O)=O	·	-24.0%	-75.9*	?	?
CCCOC(=O)c1ccc(Oc2cn[nH]c2-c2ccc(O)cc2O)cc1	8.91µM*	?	?	·	·
CSC1=C(C#N)C(c2ccc(Cl)cc2)C2=C(CC(C)(C)CC2=O)N1 (stereo unspecified)	11.2µM*	-8.4%	-67.9*	8.9%	-2.6%
CCOc1ccc(OCc2ccc(C(=O)NN=Cc3ccc[nH]3)cc2)cc1	0.562µM*	-12.9%	+	?	?
Cc1cccc(OCCSc2nc3ccccc3n2CC(=O)N2CCOCC2)c1	·	-15.0%	0.7	-5.2%	-5.3%
COCc1ccc(CN2CCOc3c(cc(-c4ccc(SC)cc4)cc3OC)C2)o1	·	-3.4%	·	1.2%	-7.7%
Cc1ccc(N(C)C(=O)Cn2cc(S(=O)(=O)N3CCCC3)c(S(=O)(=O)N3CCCC3)c2)cc1	·	14.3%	5.5	4.3%	0.1%
COc1ccc(NC(=O)CN2C(=O)NC(C)(c3ccccc3)C2=O)c(OC)c1 (stereo unspecified)	-29.0%	0.2%	20.0	-9.5%	i
COCCN(C)C(=O)c1cnn(-c2ncc3c(n2)-c2ccccc2CC3)c1C	·	22.7%	·	-17.1%	-2.7%
COCCNC(=O)NC1(C(F)(F)F)Oc2ccc(Cl)cc2O1 (stereo unspecified)	?	?	54.7	·	·
O=C1NC(=O)N(Cc2ccco2)C(=O)/C1=C/C=C/c1ccco1	-1.1%	?	?	71.1%	-6.5%
CC(Sc1nc2ccccc2c(=O)n1CC1CCCO1)C(=O)N(C)Cc1ccccc1 (stereo unspecified)	?	-11.4%	-36.0	-14.6%	i
Cc1nc2ccccc2nc1-c1csc(-c2ccccc2)n1	·	·	·	-17.0%	-19.8%
O=C(Nc1ccccc1)C1=C[C@@H](C2CCCCC2)C[C@@H](OCc2ccc(CO)cc2)O1	?	2.7%	-60.1*	-2.5%	-28.1%
CC(CCc1ccccc1)NC(=S)NC1CCCCC1 (stereo unspecified)	?	4.1%	-39.2	-9.7%	-7.4%
O=C(N=Nc1c(O)[nH]c2ccccc12)c1cccc(S(=O)(=O)Nc2ccccc2Cl)c1	8.0%	26.5%	-71.8*	·	·
CN(Cc1ccc(F)cc1)S(=O)(=O)c1nnc(NC(=O)c2ccc(F)cc2)s1	·	-1.1%	0.0	-24.4%	-25.6%
COc1ccc(NC(=O)CSc2nc3c(oc4ccccc43)c(=O)n2Cc2ccco2)cc1Cl	·	7.1%	-97.8*	-7.7%[7.34 µM]	-3.2%[7.34 µM]
COC(=O)N1C(=O)[C@](Cc2ccccc2)(c2ccccc2)N1C(=O)OC	15.9%	?	4.3	10µM*	12.6µM*
O=C1c2cccc3c(O)ccc(c23)C(=O)N1c1ccc(Cl)cc1	2.9%	12.6µM*	-71.9*	399.1%	-19.7%
COc1cccc(CN2CC3(CN(S(C)(=O)=O)C3)c3c(n(C)c4cc(OC)ccc34)[C@H]2CO)c1	·	·	-32.6	·	·
CC(C)=C1SC(N2CCN(c3ccc(Cl)cc3)CC2)=NC1=O	5.2%	-14.1%	-75.1*	-15.0%	-23.0%
COc1cccc(-c2cc3c(Nc4ccc(OC)cc4C)nccc3n2C)c1	·	·	-2.2	·	·
SMILES	HCV inhibitor	FMDV antiviral	HCMV antiviral	Vaccinia Venus	Vaccinia mCherry
COc1cccc(-c2nc(N3CCCCC3C)c3ccccc3n2)c1O (stereo unspecified)	8.91µM*	-26.6%	114.8	-22.9%	-19.3%
COc1cccc(CN(Cc2ccco2)S(=O)(=O)c2ccc(S(=O)(=O)NCc3ccccc3)cc2)c1OC	11.2µM*	20.4%	-13.4	·	·
CCc1ccc(C2C(C(=O)Nc3ccc(Cl)cc3)=C(C)Nc3ncnn32)cc1 (stereo unspecified)	·	-15.8%	8.8	-7.7%	-9.1%
O=C(Nc1cccc(Br)c1)Nc1nc2c(s1)CCCCCC2	·	-4.5%	-86.3*	-16.4%	-20.8%
COc1ccc(-c2nc(C#N)c(N3CCCCC3)o2)cc1	-1.3%	5.2%	-0.9	-0.5%	-10.9%
COc1ccc(O)c(-c2c(-c3ccc(Cl)cc3)n[nH]c2C)c1	-3.9%	?	1.2	?	-26.1%
Oc1ccc(Cl)cc1	44.5%	-2.2%	-13.5	-10.5%	-16.2%
O=C(NCc1ccco1)/C(=C/c1ccc(C(F)(F)F)cc1)c1nc2ccccc2[nH]1	?	21.0%	-24.9	·	·
COc1ccc(C(=O)Nc2cccc(/C=C/c3nc4ccccc4c(=O)[nH]3)c2)cc1	1.26µM*	?	-84.2*	·	·
CCOC(=O)C1=CN(Cc2cccc(F)c2)S(=O)(=O)N(CC)C1c1ccccc1 (stereo unspecified)	0.562µM*	-1.0%	-10.4	-16.2%	?
Cc1ccc(S(=O)(=O)N2CCOCC2)cc1C(=O)NCCN1C(=O)S/C(=C\c2ccccc2Cl)C1=O	12.6µM*	?	-33.9	?	?
Cc1cccc(CSc2ncc(Cl)c(C(=O)Nc3sc4c(c3C(N)=O)CCCC4)n2)c1	·	-14.0%	5.6	-25.8%	-24.6%
COc1ccccc1CNC(=O)c1ccc2c(c1)N(Cc1cc(C)ccc1C)C(=O)c1ccccc1S2	·	8.7%	-24.8	-12.5%	-19.8%
COc1ccccc1NC(=O)c1cnc(SCC(=O)NCC2CCCO2)n(C)c1=O (stereo unspecified)	4.2%	25.1µM*	36.5	-9.9%	-10.6%
CCN(CC)C(=O)Cn1cc(/C=C2\C(=O)NC(=O)N(c3ccccc3F)C2=O)c2ccccc21	31.0%	25.1µM*	194.9	-14.7%	-2.9%
O=C(CSc1ccccc1)N1CCc2c([nH]c3ccccc23)C1c1ccc(F)cc1 (stereo unspecified)	·	4.1%	-30.5	-23.3%	i
ON/C=N/C(=S)Nc1ncc(C(F)(F)F)cc1Cl	0.1%	-1.9%	-31.8	-3.1%	i
CCCCCCNC(=O)Nc1ccccc1	11.7%	0.0%	52.2	·	·
CCn1nc(-c2ccccc2)nc2c(=O)n(C)c(=O)nc1-2	2.82µM*	1.78µM*	·	2.24µM*	2.51µM*
Cc1ccc(C)c(NC(=O)C2CCCN2S(=O)(=O)c2ccc3c(c2)CCCC(=O)N3)c1 (stereo unspecified)	·	-26.9%	-2.5	-14.5%	-14.4%
COc1ccc(Cl)cc1NCc1nnc2n1CCCCC2	·	6.1%	3.7	-0.8%	-4.1%
CCCCn1c(SCC(N)=O)nc2sc3c(c2c1=O)CCC3	?	-14.1%	24.2	·	·
